Experimental data as given in PubChem BioAssay (NCI).
Several values for one entry are separate records, joined by “and”; a condition that tells them apart may be missing. Equal entries are not always repeated. Compounds without any hit were thinned out: in the full panel of roughly 79,000, 15% have a hit. Where a structure was tested more than once in an assay, its records may differ in their call. Activity calls are given as the source filed them. Rule as the data show it: active = growth inhibition above about 70%; inactive = the rest.

Experiments:
[1] = NCI Yeast Anticancer Drug Screen. Data for the rad50 strain (AID 155);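 also: 0% = growth of vehicle-only cultures of the same strain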; settings: S. cerevisiae rad50 strain growth inhibition, stronger effect = higher value
Outline: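 Genetically altered yeast (DNA repair pathway); compound treatment; growth inhibition vs vehicle ctrl.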

[2] = NCI Yeast Anticancer Drug Screen. Data for the mec2-1 strain (AID 157); settings: S. cerevisiae mec2-1 strain, stronger effect = higher value
Outline: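 Growth inhibition is read against vehicle-treated controls after compound exposure of the mec2-1 yeast strain, which is defective in DNA damage repair or cell cycle control.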

[3] = NCI Yeast Anticancer Drug Screen. Data for the sgs1 mgt1 strain (AID 161);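 also: 0% = growth of cultures given vehicle only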; settings: S. cerevisiae sgs1 mgt1 strain, stronger effect = higher value
Outline: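 Yeast cells carrying a defined DNA-repair defect were exposed to test compounds. Growth inhibition was measured relative to vehicle-treated controls.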

[4] = NCI Yeast Anticancer Drug Screen. Data for the cln2 rad14 strain (AID 165);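 also: 0% = growth equal to vehicle treated cultures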; settings: S. cerevisiae cln2 rad14 strain, stronger effect = higher value
Outline: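 Growth inhibition, relative to vehicle-treated controls, is the read-out. The test organism is a yeast strain with defined genetic alterations, cln2 rad14.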

[5] = NCI Yeast Anticancer Drug Screen. Data for the bub3 strain (AID 167); settings: S. cerevisiae bub3 mutant strain, stronger effect = higher value
Outline: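 Yeast carrying a defined mutation is treated with each compound, and growth is compared with that of vehicle-exposed cells to give inhibition.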

[6] = NCI Yeast Anticancer Drug Screen. Data for the mlh1 rad18 strain (AID 175); settings: S. cerevisiae mlh1 rad18 strain growth inhibition, stronger effect = higher value
Outline: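 Cells of a genetically altered yeast strain, deficient in DNA damage repair, were treated with compound. Their growth was then compared with that of vehicle-treated cultures to give inhibition.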

[7] = at 5.0 µM (retest, dose inferred, filed as 0.5)
[8] = at 50.0 µM (retest, dose inferred, filed as 5.0)

Structure (SMILES)	growth inhibition [1, 7]	growth inhibition [1, 8]	growth inhibition ([1]; at 50.0 µM)	growth inhibition [2, 7]	growth inhibition [2, 8]	growth inhibition ([2]; at 50.0 µM)	growth inhibition [3, 7]	growth inhibition [3, 8]	growth inhibition ([3]; at 50.0 µM)	growth inhibition [4, 7]	growth inhibition [4, 8]	growth inhibition ([4]; at 50.0 µM)	growth inhibition [5, 7]	growth inhibition [5, 8]	growth inhibition ([5]; at 50.0 µM)	growth inhibition [6, 7]	growth inhibition [6, 8]	growth inhibition ([6]; at 50.0 µM)
CC(Cl)CN(C)C (configuration not stated)	24% (inactive)	74% (active)	75.3% (active) and 30.4% (inactive)	-5% (inactive)	13% (inactive)	1.1% (inactive) and -17.4% (inactive)	25% (inactive)	57% (inactive)	54.5% (inactive) and 33.9% (inactive)	-1% (inactive)	3% (inactive)	-55.5% (inactive) and 7.95% (inactive)	-8% (inactive)	-10% (inactive)	-20.4% (inactive) and -16.6% (inactive)	11% (inactive)	37% (inactive)	57% (inactive) and 18.3% (inactive)
COC(=O)C(C)(C)[n+]1c(C)cc(C)cc1C	-13% (inactive)	-6% (inactive)	-5.45% (inactive)	-5% (inactive)	-35% (inactive)	-3% (inactive)	-17% (inactive)	-14% (inactive)	-3.1% (inactive)	-10% (inactive)	-8% (inactive)	-7.1% (inactive)	1% (inactive)	8% (inactive)	-6.5% (inactive)	-1% (inactive)	5% (inactive)	5.9% (inactive)
C[N+](C)=C1C=CC(=C2C=CSC=C2)C=C1	22% (inactive)	45% (inactive)	11.1% (inactive)	27% (inactive)	36% (inactive)	10.3% (inactive)	20% (inactive)	46% (inactive)	59.8% (inactive)	29% (inactive)	45% (inactive)	25% (inactive)	17% (inactive)	72% (active)	79.2% (active)	26% (inactive)	52% (inactive)	89.8% (active)
N#C[SH2+].N#C[SH2+].N#C[SH2+].N#C[SH2+].[Cu+2].c1ccc(C[P+](c2ccccc2)(c2ccccc2)c2ccccc2)cc1	14% (inactive)	87% (active)	96.8% (active)	5% (inactive)	95% (active)	97.8% (active)	21% (inactive)	91% (active)	97.9% (active)	-8% (inactive)	82% (active)	90.7% (active)	5% (inactive)	90% (active)	92.9% (active)	45% (inactive)	97% (active)	97.2% (active)
ClCCCCCl	13% (inactive)	-2% (inactive)	32.2% (inactive)	-4% (inactive)	-2% (inactive)	16.8% (inactive)	5% (inactive)	-5% (inactive)	-18.9% (inactive)	5% (inactive)	-6% (inactive)	41% (inactive)	4% (inactive)	0% (inactive)	-17.6% (inactive)	4% (inactive)	-1% (inactive)	26.6% (inactive)
O=c1[nH]cc(Cn2cnc3ncccc3c2=O)c(=O)[nH]1	-5% (inactive)	-4% (inactive)	6.4% (inactive)	-5% (inactive)	-5% (inactive)	7.55% (inactive)	-3% (inactive)	-1% (inactive)	-2.1% (inactive)	-3% (inactive)	-11% (inactive)	40.5% (inactive)	-4% (inactive)	-2% (inactive)	-18.2% (inactive)	-8% (inactive)	-5% (inactive)	-16.5% (inactive)
CC1(C)C(=O)C=CC2(C)C1CC(O)C1(C)C2CCC2(C)C(c3ccoc3)OC(=O)C3OC321 (configuration not stated)	15% (inactive)	16% (inactive)	86.8% (active)	4% (inactive)	12% (inactive)	86.5% (active)	11% (inactive)	52% (inactive)	82.7% (active)	4% (inactive)	8% (inactive)	76.5% (active)	3% (inactive)	12% (inactive)	82.2% (active)	16% (inactive)	18% (inactive)	44.5% (inactive)
Nc1cc(Cl)ccc1C(=O)c1ccccc1Cl	-1% (inactive)	98% (active)	98.8% (active)	-4% (inactive)	99% (active)	99% (active)	2% (inactive)	98% (active)	98.8% (active)	-6% (inactive)	98% (active)	96.8% (active)	-9% (inactive)	98% (active)	98% (active)	-4% (inactive)	99% (active)	98.2% (active)
C[CH2][Sn]([Cl])([CH2]C)[O][Sn]([CH2]C)([CH2]C)[O][Sn]([Cl])([CH2]C)[CH2]C	16% (inactive)	79% (active)	76% (active)	19% (inactive)	84% (active)	81% (active)	-17% (inactive)	89% (active)	86.3% (active)	15% (inactive)	90% (active)	82.2% (active)	12% (inactive)	89% (active)	83.2% (active)	11% (inactive)	77% (active)	81.4% (active)
